From PubChem
MazEF act = activators of E. coli MazEF toxin-antitoxin RNase, primary screen, biochemical, fluorescence, uHTS; Endoribonuclease toxin MazF (Escherichia coli (strain K12)), P0AE70; FAM/BHQ RNA-DNA oligo cleavage fluorescence, 5 h; activation, % at 20 µM; actives 0.32% (n = 350,000); in the data active means activation above about 50%
Bead autofluor = flagged as autofluorescent in microsphere protease counterscreen; compound autofluorescence counterscreen, microsphere flow cytometry; stronger effect = higher value; fluorescence intensity (test concentration not listed); actives 3.1% (n = 360,000); in the data active means fluorescence intensity above about 16000; inconclusive means no clear call, values can overlap the other calls
BoNT A protease = BoNT/A light chain protease inhibitors, primary screen, biochemical, flow cytometry, MLPCN library; multiplex microsphere protease substrate cleavage; inhibition, % at 10 µM; actives 0.17% (n = 360,000); AID 588499, 2011; further: plate controls were buffer without enzyme for full effect and enzyme alone for no effect
Anthrax LF inh2 = Bacillus anthracis LF protease inhibitors, primary screen, biochemical, multiplex microsphere, MLPCN library | inhibition, % at 10 µM | Lethal factor (Bacillus anthracis), P15917 | AID 588501, 2011 | multiplex microsphere protease cleavage assay | actives 0.12% (n = 360,000); further: plate controls were buffer without enzyme for full effect and enzyme alone for no effect
BoNT-F LC inh = BoNT/F light chain protease inhibitors, primary screen, biochemical, flow cytometry, MLPCN library | Botulinum neurotoxin type F light chain protease (Clostridium botulinum) | Multiplex microsphere protease cleavage assay | inhibition, % at 10 µM | actives 0.22% (n = 360,000); in the data active means inhibition above about 35%, passing the limit was not always enough; inconclusive means no clear call, values can overlap the other calls; further: plate controls were buffer without enzyme for full effect and enzyme alone for no effect
An asterisk follows results filed as active; ? = inconclusive; · = not tested or not shown; + = active, no number. Compounds with a hit are over-represented: about 3.7% of the library has one in this group of screens. Unless noted, no stated cut-off is given here; in the data, active means inhibition above about 30%; inconclusive means no clear call, values can overlap the other calls; inactive means below that.

SMILES | MazEF act | Bead autofluor | BoNT A protease | Anthrax LF inh2 | BoNT-F LC inh
COC(=O)C1=CN(Cc2ccc(OC)cc2)C=C(C(=O)OC)C1c1cc(OC)c(OC)c(OC)c1 | 6 | 3899 | -2 | -2 | 41*
COC(=O)c1ccc(COC(=O)C(CCSC)NC(=O)COc2ccccc2)cc1 (stereo not given) | 4 | 6081 | -1 | -2 | -11
Cc1ccc(CNc2nc(C)nc3sc4c(c23)CCC4)cc1 | -11 | 17440* | ? | -1 | -4
CCCSc1nnc(C(C)C)n1N | -2 | 22250* | ? | -1 | 3
Oc1ccccc1NCC(O)Cn1ccc2ccccc21 (stereo not given) | 1 | 22217* | ? | 0 | -3
CC1=C(C(=O)Nc2ccccc2)C(c2ccc(C)cc2)N=C(Nc2nc3ccccc3o2)N1 (stereo not given) | 22 | 23563* | -2 | -2 | -2
CC(C)Cc1nc2oc3c(NCC4CCCO4)ncnc3c2c2c1CCC2 (stereo not given) | -11 | 18869* | ? | 2 | 3
CCN1C(=O)/C(=C\C=C2/C=CC=CN2CC)SC1=S | -269 | 2425 | 1 | 0 | -3
COc1ccc(-c2nc(C#N)c(N3CCc4ccccc4C3)o2)cc1OC | -4 | 17078* | -2 | -7 | -5
Cc1nc2ccc(C(=O)OCc3ccccc3Br)cc2nc1C | 60* | 5996 | 0 | -3 | -2
CC(C)(C)c1cc(Cc2ccccc2)[nH]n1 | -1 | 23025* | ? | -5 | -2
COC(=O)NNC(=S)Nc1ccc(Br)cc1 | -17 | 4382 | -1 | -3 | -2
CC(C)c1ccccc1N1CC(C(=O)O)CC1=O (stereo not given) | 7 | 21241* | 2 | -14 | 1
CCOC(=O)c1c(C)[nH]c(C)c1C(=O)COC(=O)c1cccc(S(=O)(=O)N(CC)CC)c1 | -2 | 3602 | 0 | -2 | -4
COc1ccc2c(c1)c(=O)oc1cc(OCC(=O)N3CCC(C)CC3)ccc12 | 2 | 20779* | 5 | 2 | 11
Cc1oc2cc(O)ccc2c(=O)c1N1C(=O)c2ccccc2C1=O | 0 | 19700* | 1 | -3 | -1
O=C(CCNS(=O)(=O)c1cccc2nsnc12)N1CC(=O)N(CCc2ccccc2)C(=O)C1 | -3 | 21566* | ? | -3 | -7
CCOc1ccccc1OCC(=O)Nc1ccc(S(=O)(=O)Nc2nc(C)cc(C)n2)cc1 | -10 | 20817* | -2 | -2 | -3
COc1ccc(/C=C(/C(=O)Nc2ccccc2C(=O)NC(C)C)c2ccccc2)cc1 | 6 | 17014* | -2 | -1 | -7
O=C(CC1C[C@H](C(=O)N2CCCCC2)[C@@]2(CCc3ccccc3)c3[nH]c4ccccc4c3CCN2C1=O)NCCCn1ccnc1 (stereo not given in full) | -3 | 3405 | 0 | -8 | -1
O=C(OCc1ccccc1)c1ccccc1 | 5 | 5354 | 0 | 5 | 4
Cc1ccccc1NC(=O)CSc1nc(N)c(C#N)cc1C#N | -3 | 16586* | 0 | -2 | 0
Cc1ccc(P(=O)(CO)c2ccc(C)cc2)cc1 | 7 | 16417* | -1 | -1 | -3
COc1ccc(CCNC(=O)c2ccc3c(c2)OCCO3)cc1 | -8 | 3469 | 0 | -5 | -2
Cc1ccc(S(=O)(=O)N2CCC[C@H]2C(=O)OCc2nc3ccccc3s2)cc1 | -5 | 3927 | 0 | -2 | 4
SMILES | MazEF act | Bead autofluor | BoNT A protease | Anthrax LF inh2 | BoNT-F LC inh
COC(=O)c1ccc(CSc2nnc(SCc3ccc(C(=O)OC)o3)s2)o1 | -2 | 9631 | 1 | -1 | 5
CCOC(=O)N1CCN(C(=O)CN(C2CCCCC2)S(=O)(=O)c2ccc(Cl)cc2)CC1 | -3 | 22589* | 1 | -1 | 1
CC(C)(C)NC(=O)CN(Cc1cccs1)C(=O)C1COc2ccccc2O1 (stereo not given) | 1 | 23568* | -1 | 0 | -1
CC(C)C(=O)Nc1nnn(C)n1 | -1 | 22504* | 1 | -2 | 1
Cc1occc1C(=O)NCCCCc1ccccc1 | 2 | 5138 | -1 | -1 | -18
Cc1cccc2cc3c(N)c(C#N)sc3nc12 | 92* | 9810 | 6 | -5 | -8
CC(NC(=O)c1ccccc1NC(=O)CN1CCc2ccccc2C1)c1ccccc1 (stereo not given) | 5 | 4230 | 1 | -2 | 3
Cc1ccc(-n2c(N)c(C(N)=O)sc2=S)cc1 | 4 | 2211 | -1 | -3 | -8
CC(=O)N1/C(=C/c2ccc(N(C)C)cc2)C(=O)c2ccccc21 | -14 | 5606 | 1 | -5 | -7
C#CCSc1nc(-c2ccccc2)cc(C(F)(F)F)c1C#N | -37 | 3973 | 1 | 4 | 6
CCOC(=O)c1c(N)sc(C(=O)N2CCOCC2)c1C | 1 | 11163 | 0 | 2 | 0
O=C(Nc1cccc(O)c1)c1ccc(Br)c(S(=O)(=O)N2CCCCC2)c1 | 9 | 24544* | -4 | -3 | -6
O=C(CSc1nc2c(c(=O)[nH]1)CCCC2)Nc1ccc(Cl)cc1F | -5 | 20550* | 0 | -3 | 0
Cc1ccccc1C(=O)NCC(=O)NNC(=O)c1cccc(Cl)c1 | 3 | ? | 1 | -2 | 0
Cc1cc(=O)[nH]c(SCC(=O)NC2CCCc3ccccc32)n1 (stereo not given) | -8 | 4924 | -1 | 0 | 8
CCN(CC)C(=O)CSc1nnc(-c2ccc(S(=O)(=O)N3CCCC3)cc2)o1 | -4 | 22144* | ? | -1 | -1
CC(=O)NCC1COc2ccccc2O1 (stereo not given) | 4 | 4827 | 0 | -7 | -5
Cc1ccccc1C1=NCC(=O)N(CC(=O)N2CCCCC2)c2sc(C)c(C)c21 | 0 | 22255* | ? | 0 | -2
COc1ccc(CC(=O)NC(C)c2nnc(SCCOc3ccc(OC)cc3)n2C)cc1 (stereo not given) | 2 | 16217* | 0 | 4 | 2
